About 79,000 compounds went through this panel and 15% of them were active in at least one assay; those are over-represented in the sample as a whole. Unmarked numbers belong to inactive results. Calls of active or inactive are those of the source. Cut-off read from the data, not from the text of the source: active = growth inhibition above about 70%; inactive = the rest.
Experiments:
[1] = NCI Yeast Anticancer Drug Screen. Data for the mlh1 strain (AID 171);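 note: 0% = growth of vehicle-treated control cultures of the same strain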; details: S. cerevisiae mlh1 strain growth inhibition, hits give high values
Method in brief: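 Yeast screen: mutant strain plus compound, growth scored against vehicle control wells.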

[2] = NCI Yeast Anticancer Drug Screen. Data for the sgs1 strain (AID 173);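 note: 0% = growth of vehicle-only control cultures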; details: S. cerevisiae sgs1 mutant, hits give high values
Method in brief: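 Inhibition of yeast growth served as the measure. The mutant strain was treated with each compound, and growth was normalised to cultures receiving vehicle alone.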

[3] = NCI Yeast Anticancer Drug Screen. Data for the mlh1 rad18 strain (AID 175); details: S. cerevisiae mlh1 rad18 strain growth inhibition, hits give high values
Method in brief: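 Compound-treated yeast growth, normalised to vehicle controls. Strain bears defined DNA repair mutations.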

[4] = NCI Yeast Anticancer Drug Screen. Data for the rad18 strain (AID 177); details: S. cerevisiae rad18 mutant growth inhibition, hits give high values
Method in brief: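 Inhibition values reflect reduced yeast growth compared with vehicle-treated controls, using a strain engineered with a DNA damage repair defect.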

[5] = NCI Yeast Anticancer Drug Screen. Data for the rad52 strain (AID 147);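 note: 0% = growth of vehicle-treated control cultures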; details: S. cerevisiae rad52 mutant growth inhibition, hits give high values
Method in brief: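 Genetically altered yeast (DNA damage repair defect) treated with compound; inhibition calculated relative to vehicle.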

[6] = NCI Yeast Anticancer Drug Screen. Data for the wt1 strain (AID 149);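 note: 0% = growth of vehicle-treated wt1 cultures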; details: S. cerevisiae wt1 strain (SPY 50644) growth inhibition, hits give high values
Method in brief: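 Measured: growth of wt1 yeast under compound versus vehicle treatment, reported as inhibition.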

[7] = NCI Yeast Anticancer Drug Screen. Data for the rad50EPP+ strain (AID 151);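 note: 0% = growth of vehicle-treated control cultures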; details: S. cerevisiae rad50 mutant strain, hits give high values
Method in brief: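 Strain rad50EPP+; compound exposure; % growth inhibition vs vehicle.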

[8] = NCI Yeast Anticancer Drug Screen. Data for the mgt1 strain (AID 153); details: S. cerevisiae mgt1 mutant growth inhibition, hits give high values
Method in brief: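 Read-out: yeast growth inhibition vs vehicle control. Strain mgt1, drawn from a panel altered in DNA damage repair or cell cycle control.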

[9] = NCI Yeast Anticancer Drug Screen. Data for the rad50 strain (AID 155);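 note: 0% = growth of vehicle-only cultures of the same strain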; details: S. cerevisiae rad50 strain growth inhibition, hits give high values
Method in brief: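 Growth of the mutant yeast was measured after compound exposure and referenced to vehicle-treated cultures.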

[10] = NCI Yeast Anticancer Drug Screen. Data for the rad14 strain (AID 159);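 note: 0% = growth of vehicle-treated control cultures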; details: S. cerevisiae rad14 strain growth inhibition, hits give high values
Method in brief: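 Here, inhibition of yeast growth was measured after compound exposure, using a strain with a genetic defect in DNA damage repair and vehicle-treated cultures as the reference.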

[11] = NCI Yeast Anticancer Drug Screen. Data for the sgs1 mgt1 strain (AID 161);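 note: 0% = growth of cultures given vehicle only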; details: S. cerevisiae sgs1 mgt1 strain, hits give high values
Method in brief: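 Read-out: growth inhibition vs vehicle controls. Cells: mutant yeast strain deficient in DNA damage repair.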

[12] = NCI Yeast Anticancer Drug Screen. Data for the CLN2oe strain (AID 163);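 note: 0% = growth of vehicle-only control cultures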; details: S. cerevisiae CLN2oe strain, hits give high values
Method in brief: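 Strain altered in cell-cycle control, incubated with compound; growth compared to solvent-treated controls.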

[13] = NCI Yeast Anticancer Drug Screen. Data for the cln2 rad14 strain (AID 165);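 note: 0% = growth equal to vehicle treated cultures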; details: S. cerevisiae cln2 rad14 strain, hits give high values
Method in brief: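 The screen exposed genetically defined yeast (cln2 rad14) to test compounds and scored growth inhibition relative to vehicle-treated controls.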

[14] = NCI Yeast Anticancer Drug Screen. Data for the bub3 strain (AID 167); details: S. cerevisiae bub3 mutant strain, hits give high values
Method in brief: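 Whole-cell yeast assay. The mutant strain was incubated with compounds, and growth inhibition was determined by comparison with vehicle-treated cells.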

[15] = NCI Yeast Anticancer Drug Screen. Data for the wt2 strain (AID 169);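 note: 0% = growth of vehicle-treated yeast cultures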; details: S. cerevisiae wt2 strain growth inhibition, hits give high values
Method in brief: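 Steps: yeast strain treated with compound; growth recorded; inhibition calculated relative to cultures given vehicle alone.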

[16] = NCI Yeast Anticancer Drug Screen. Data for the mec2-1 strain (AID 157); details: S. cerevisiae mec2-1 strain, hits give high values
Method in brief: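 Cells of the genetically defined mec2-1 yeast strain are incubated with test compound. Inhibition of growth is calculated against vehicle-treated controls.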

[17] = at 5.0 µM (retest, dose inferred, filed as 0.5)
[18] = at 50.0 µM (retest, dose inferred, filed as 5.0)

## O=C1CSC(c2cccc(Cl)c2)N1c1ccc(-c2ccc(-n3c(-c4ccccc4)nc4ccccc4c3=O)cc2)cc1 (stereo unspecified)
[1]; at 1.2 µM
  growth inhibition: 1%
[1]; at 3.7 µM
  growth inhibition: 5%
[1]; at 11.0 µM
  growth inhibition: 7%
[1]; at 33.0 µM
  growth inhibition: 24%
[1]; at 100.0 µM
  growth inhibition: 42%
[2]; at 1.2 µM
  growth inhibition: 0%
[2]; at 3.7 µM
  growth inhibition: 2%
[2]; at 11.0 µM
  growth inhibition: 10%
[2]; at 33.0 µM
  growth inhibition: 39%
[2]; at 100.0 µM
  growth inhibition: 57%
[3]; [17]
  growth inhibition: 5%
[3]; [18]
  growth inhibition: 85% (active)
[3]; at 50.0 µM
  growth inhibition: 85.1% (active)
[4]; at 1.2 µM
  growth inhibition: 0%
[4]; at 3.7 µM
  growth inhibition: 3%
[4]; at 11.0 µM
  growth inhibition: 14%
[4]; at 33.0 µM
  growth inhibition: 22%
[4]; at 100.0 µM
  growth inhibition: 31%

## CCOC(=O)COc1c(OC)cc(C2C3=C(COC3=O)Oc3cc4c(cc32)OCO4)cc1OC (stereo unspecified)
[5]; at 1.2 µM
  growth inhibition: 2%
[5]; at 3.7 µM
  growth inhibition: 1%
[5]; at 11.0 µM
  growth inhibition: 0%
[5]; at 33.0 µM
  growth inhibition: 8%
[5]; at 100.0 µM
  growth inhibition: 23%
[6]; at 1.2 µM
  growth inhibition: 1%
[6]; at 3.7 µM
  growth inhibition: 2%
[6]; at 11.0 µM
  growth inhibition: 4%
[6]; at 33.0 µM
  growth inhibition: 3%
[6]; at 100.0 µM
  growth inhibition: 6%
[7]; at 1.2 µM
  growth inhibition: -2%
[7]; at 3.7 µM
  growth inhibition: -16%
[7]; at 11.0 µM
  growth inhibition: -22%
[7]; at 33.0 µM
  growth inhibition: -11%
[7]; at 100.0 µM
  growth inhibition: 15%
[8]; at 1.2 µM
  growth inhibition: -3%
[8]; at 3.7 µM
  growth inhibition: 2%
[8]; at 11.0 µM
  growth inhibition: 0%
[8]; at 33.0 µM
  growth inhibition: 16%
[8]; at 100.0 µM
  growth inhibition: 8%
[9]; at 1.2 µM
  growth inhibition: 1%
[9]; at 3.7 µM
  growth inhibition: 0%
[9]; [17]
  growth inhibition: -4%
[9]; at 11.0 µM
  growth inhibition: 1%
[9]; at 33.0 µM
  growth inhibition: 3%
[9]; [18]
  growth inhibition: -1%
[9]; at 50.0 µM
  growth inhibition: 2.85%
[9]; at 100.0 µM
  growth inhibition: 8%
[10]; at 1.2 µM
  growth inhibition: -3%
[10]; at 3.7 µM
  growth inhibition: -3%
[10]; at 11.0 µM
  growth inhibition: 0%
[10]; at 33.0 µM
  growth inhibition: 4%
[10]; at 100.0 µM
  growth inhibition: 15%
[11]; [17]
  growth inhibition: -9%
[11]; [18]
  growth inhibition: 19%
[11]; at 50.0 µM
  growth inhibition: 14.7%
[12]; at 1.2 µM
  growth inhibition: -2%
[12]; at 3.7 µM
  growth inhibition: -3%
[12]; at 11.0 µM
  growth inhibition: 5%
[12]; at 33.0 µM
  growth inhibition: 2%
[12]; at 100.0 µM
  growth inhibition: 10%
[13]; [17]
  growth inhibition: -1%
[13]; [18]
  growth inhibition: 29%
[13]; at 50.0 µM
  growth inhibition: 71% (active)
[14]; at 1.2 µM
  growth inhibition: -4%
[14]; at 3.7 µM
  growth inhibition: 0%
[14]; [17]
  growth inhibition: -13%
[14]; at 11.0 µM
  growth inhibition: 0%
[14]; at 33.0 µM
  growth inhibition: 6%
[14]; [18]
  growth inhibition: 19%
[14]; at 50.0 µM
  growth inhibition: 28.2%
[14]; at 100.0 µM
  growth inhibition: 13%
[15]; at 1.2 µM
  growth inhibition: 0%
[15]; at 3.7 µM
  growth inhibition: 0%
[15]; at 11.0 µM
  growth inhibition: 1%
[15]; at 33.0 µM
  growth inhibition: 3%
[15]; at 100.0 µM
  growth inhibition: 12%
[1]; at 1.2 µM
  growth inhibition: 1%
[1]; at 3.7 µM
  growth inhibition: -1%
[1]; at 11.0 µM
  growth inhibition: -1%
[1]; at 33.0 µM
  growth inhibition: 2%
[1]; at 100.0 µM
  growth inhibition: 12%
[2]; at 1.2 µM
  growth inhibition: 0%
[2]; at 3.7 µM
  growth inhibition: 2%
[2]; at 11.0 µM
  growth inhibition: 1%
[2]; at 33.0 µM
  growth inhibition: 9%
[2]; at 100.0 µM
  growth inhibition: 28%
[3]; [17]
  growth inhibition: -10%
[3]; [18]
  growth inhibition: 49%
[3]; at 50.0 µM
  growth inhibition: -4.55%
[4]; at 1.2 µM
  growth inhibition: 0%
[4]; at 3.7 µM
  growth inhibition: -2%
[4]; at 11.0 µM
  growth inhibition: -11%
[4]; at 33.0 µM
  growth inhibition: -2%
[4]; at 100.0 µM
  growth inhibition: 3%

## C[C@]12CC[C@H](O)CC1=CC[C@@H]1C2CC[C@]2(C)C(=O)NC(=O)CC12 (stereo partly specified)
[5]; at 1.2 µM
  growth inhibition: -27%
[5]; at 3.7 µM
  growth inhibition: -23%
[5]; at 11.0 µM
  growth inhibition: -17%
[5]; at 33.0 µM
  growth inhibition: 58%
[5]; at 100.0 µM
  growth inhibition: 85% (active)
[6]; at 1.2 µM
  growth inhibition: -22%
[6]; at 3.7 µM
  growth inhibition: -24%
[6]; at 11.0 µM
  growth inhibition: -21%
[6]; at 33.0 µM
  growth inhibition: 55%
[6]; at 100.0 µM
  growth inhibition: 84% (active)
[7]; at 1.2 µM
  growth inhibition: -33%
[7]; at 3.7 µM
  growth inhibition: -19%
[7]; at 11.0 µM
  growth inhibition: 18%
[7]; at 33.0 µM
  growth inhibition: 74% (active)
[7]; at 100.0 µM
  growth inhibition: 93% (active)
[9]; at 1.2 µM
  growth inhibition: -16%
[9]; at 3.7 µM
  growth inhibition: -19%
[9]; [17]
  growth inhibition: -4%
[9]; at 11.0 µM
  growth inhibition: -13%
[9]; at 33.0 µM
  growth inhibition: 53%
[9]; [18]
  growth inhibition: 69%
[9]; at 50.0 µM
  growth inhibition: 82.4% (active)
[9]; at 100.0 µM
  growth inhibition: 88% (active)
[16]; at 1.2 µM
  growth inhibition: -23%
[16]; at 3.7 µM
  growth inhibition: -24%
[16]; [17]
  growth inhibition: -39%
[16]; at 11.0 µM
  growth inhibition: -27%
[16]; at 33.0 µM
  growth inhibition: 14%
[16]; [18]
  growth inhibition: 82% (active)
[16]; at 50.0 µM
  growth inhibition: 77.9% (active)
[16]; at 100.0 µM
  growth inhibition: 83% (active)
[10]; at 1.2 µM
  growth inhibition: -50%
[10]; at 3.7 µM
  growth inhibition: -50%
[10]; at 11.0 µM
  growth inhibition: -38%
[10]; at 33.0 µM
  growth inhibition: 64%
[10]; at 100.0 µM
  growth inhibition: 87% (active)
[11]; [17]
  growth inhibition: 33%
[11]; [18]
  growth inhibition: 94% (active)
[11]; at 50.0 µM
  growth inhibition: 91.8% (active)
[13]; [17]
  growth inhibition: 1%
[13]; [18]
  growth inhibition: 80% (active)
[13]; at 50.0 µM
  growth inhibition: 84.7% (active)
[14]; at 1.2 µM
  growth inhibition: -23%
[14]; at 3.7 µM
  growth inhibition: -15%
[14]; [17]
  growth inhibition: -4%
[14]; at 11.0 µM
  growth inhibition: -12%
[14]; at 33.0 µM
  growth inhibition: 60%
[14]; [18]
  growth inhibition: 90% (active)
[14]; at 50.0 µM
  growth inhibition: 80% (active)
[14]; at 100.0 µM
  growth inhibition: 86% (active)
[15]; at 1.2 µM
  growth inhibition: -14%
[15]; at 3.7 µM
  growth inhibition: 27%
[15]; at 11.0 µM
  growth inhibition: 78% (active)
[15]; at 33.0 µM
  growth inhibition: 94% (active)
[15]; at 100.0 µM
  growth inhibition: 97% (active)
[1]; at 1.2 µM
  growth inhibition: -33%
[1]; at 3.7 µM
  growth inhibition: -3%
[1]; at 11.0 µM
  growth inhibition: 71% (active)
[1]; at 33.0 µM
  growth inhibition: 94% (active)
[1]; at 100.0 µM
  growth inhibition: 96% (active)
[2]; at 1.2 µM
  growth inhibition: 17%
[2]; at 3.7 µM
  growth inhibition: 45%
[2]; at 11.0 µM
  growth inhibition: 90% (active)
[2]; at 33.0 µM
  growth inhibition: 96% (active)
[2]; at 100.0 µM
  growth inhibition: 97% (active)
[3]; [17]
  growth inhibition: -25%
[3]; [18]
  growth inhibition: 82% (active)
[3]; at 50.0 µM
  growth inhibition: 70.3% (active)

Reference: PubChem BioAssay (NCI)
